Screening data: PubChem BioAssay, National Center for Advancing Translational Sciences (NCATS)
Sfp PPTase inh: Sfp phosphopantetheinyl transferase inhibition; hit rate 3.5% among 310,000; Potency, µM, usual class: inhibitors; Q9F4F7; Biochemical Sfp PPTase activity, qHTS;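 further: the enzyme is Sfp with the accession as filed and its product quenches rhodamine fluorescence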
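With Hepes-Na pH 7.6 buffer containing 10 mM MgCl2, Sfp (15 nM) modified BHQ-2-YbbR (12.5 uM) using rhodamine-CoA (5 uM). Two reads 30 minutes apart at 525/598 nm yielded each well's rate.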
ELG1 repair inh: ELG1-dependent DNA repair inhibition | hit rate 2.3% among 330,000 | HEK293T ELG1-luciferase reporter, luminescence, 16 h; DNA damage induced by 5-fluorouridine | Potency, µM (highest dose often 46.1 µM), usual class: inhibitors | AID 504467; further: nearly all actives have a fitted effect of over 55% in size
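5-Fluorouridine DNA damage + compound/DMSO, 2,000 cells/well, 16 h, 37 °C/5% CO2. ONE-Glo, 30 min RT, luminescence. Readout = decrease in reporter signal.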
Coupling enz: inhibits coupling enzyme system, counter-screen for aldolase hits; coupling enzyme system counterscreen, AmpLite Red fluorescence; activity change, negative = inhibition, % at 58.2 µM, hits read low; hit rate 0.67% among 290,000; in the data active means activity change below about -30%
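First, compound is pin-transferred into glyceraldehyde-3-phosphate coupling-enzyme reagent at 57.5 uM final and held 10 min at RT. Next, substrate, coupling system and AmpLite Red are added. After 20 min RT, fluorescence (525/598 nm) is read.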
Giardia kill: Giardia lamblia killing; hit rate 0.15% among 340,000; AID 540267; Giardia lamblia trophozoite viability; activity change, % at 7.66 µM, hits read low; in the data active means activity change below about -80%; inconclusive means between about -30% and that limit;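 further: parasites exposed to compound for two days anaerobically before the ATP read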
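Compounds were tested on trophozoites seeded at 100 cells/well and held 48 hrs at 37 deg C anaerobically. An ATP-based luminescent kit measured the remaining live cells.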
Numbers stand for hits; – = inactive; ? = inconclusive; · = not tested or not shown; ! = a repeat was not active. An excerpt weighted towards active compounds, which were near 5.5% of everything screened. Unless noted, the call rests on the fitted dose curve; in most records, active means well fitted curve in the direction sought with a large enough effect; inconclusive means small, poorly fitted or top-dose-only effect, or another doubt; inactive means no such curve, though single readings can be large; an effect the other way counts as inactive or inconclusive.

SMILES | Sfp PPTase inh | ELG1 repair inh | Coupling enz | Giardia kill
Clc1cc(Cl)cc(C2=N[C@@H](Cc3ccccc3)CO2)c1 | – | · | – | ·
Cc1ccc(/C=C/C(=O)N2CCN(S(=O)(=O)/C=C/c3ccccc3)CC2)o1 | 7.94µM | – | – | –
O=C(Nc1ccccn1)c1ccc(S(=O)(=O)N2CCCCCC2)cc1 | · | ? | · | –
COc1ccc(OC)c2[nH]c(=O)c(CCNS(=O)(=O)c3ccc(C)cc3)cc12 | – | ? | -30 | –
Cc1c(Cl)cccc1NC(=O)CCC(=O)N/N=C/c1ccc[nH]1 | 45µM | – | – | –
C[C@]12CC[C@H]3c4ccc(O)cc4CC[C@@H]3[C@H]1CC[C@@H]2OC(=O)CCC1CCCC1 | – | · | · | ·
COc1ccccc1NC(=O)N1CCc2[nH]c3ccc(Cl)cc3c2C1 | – | 16.4µM | – | –
COC(=O)C1C2C=CC3(CN(Cc4ccco4)C(=O)C13)O2 (stereo not given) | 13µM | – | – | –
O=C(Nc1ccc2c(c1)OCO2)N1CCCc2ccccc21 | – | ? | – | –
O=C(Nc1cccc2nsnc12)c1ccc(-c2ccc(Br)cc2)o1 | 40µM | ? | – | –
Cc1cc(Cl)ccc1NC(=S)NC(C)(C)C | – | ? | – | –
COc1ccc(OC)c(CNn2c(-c3cccc(C)c3)nc3ccccc3c2=O)c1 | – | 18.4µM | – | –
NC(=O)c1c(N)sc2c1CCC2 | 22µM | – | – | –
CCCCn1c(NCc2ccccn2)nc2ccccc21 | 56µM | – | – | –
Cc1cc(-c2ccc(C)c(S(=O)(=O)N3CCN(c4ccccn4)CC3)c2)on1 | – | ? | – | –
O=C(CCN1CCOCC1)Nc1cc(C(=O)Nc2ccccc2F)ccc1N1CC2CC(C1)c1cccc(=O)n1C2 (stereo not given) | – | – | – | –
Fc1ccccc1Nc1nc2ccccc2o1 | – | ? | – | –
Cc1cc([N+](=O)[O-])ccc1NCc1ccccc1[N+](=O)[O-] | – | – | – | –
NC(=O)c1c(N)sc2c1CCCCC2 | 22µM | – | – | –
CC(=O)N1CCc2c(sc(NC(=O)C3COc4ccccc4O3)c2C(N)=O)C1 (stereo not given) | 32µM | – | · | –
CCn1c(SCC(=O)N/N=C/C=C\c2ccco2)nc2ccccc21 | 10µM | – | – | –
OCCNc1nc(Nc2ccc(Br)cc2)nc2ccccc12 | 40µM | ? | – | –
Cc1ccc(OCCN2CCN(C(=O)CCC(=O)Nc3nnc(CC(C)C)s3)CC2)cc1 | – | 2.6µM | – | –
CC(=O)CCc1oc2c([N+](=O)[O-])cccc2c1-c1ccc(C)o1 | 8.9µM | – | – | –
CCN1CCCC1Cn1c(-c2ccccc2)nc2c(NCCOC)nc(C)nc21 (stereo not given) | – | · | – | ·
SMILES | Sfp PPTase inh | ELG1 repair inh | Coupling enz | Giardia kill
N#Cc1c2c(c(-c3ccco3)[nH]c1=O)CCCC2 | – | – | – | –
CC(C)c1nc2oc3c(NCC4CCCO4)ncnc3c2c2c1CCC2 (stereo not given) | – | 16µM | – | –
COc1cc(Cl)c(C)cc1NC(=S)NN | 35µM | – | – | –
CC(C)Cc1nnc(NC(=O)C2CSC3(C)CCC(=O)N23)s1 (stereo not given) | · | – | · | –
C[C@H]1Cc2c(-c3ccccc3)nc3c(c2CO1)CN(C(=O)NCCc1c[nH]c2ccccc12)CC3 | – | · | – | ·
Cc1ccc(NC(=O)CN2C(=O)NC3(CCc4ccccc43)C2=O)cc1S(=O)(=O)N1CCCCC1 (stereo not given) | · | ? | · | –
CCc1c(C)nc2c(Br)cccc2c1SCCC#N | – | – | – | –
CCCc1nc2oc3c(NCC4CCCO4)ncnc3c2c2c1COC(C)(C)C2 (stereo not given) | – | – | – | –
CN1OC[C@@H]2CN(Cc3ccccc3)[C@H](c3cccc(Oc4ccccc4)c3)C[C@@H]21 | · | · | · | –
Cc1oc(-c2ccccc2)cc1C(=O)NC(Cc1c[nH]c2ccccc12)C(=O)O (stereo not given) | 40µM | – | – | –
